Several values for one entry are separate records, joined by “and”; a condition that tells them apart may be missing. Equal values may be shown once. Inconclusive results are not listed. Activity calls are given as the source filed them.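 Rule for the calls, unless noted: active = normalized viability below 100% at a tested concentration; inactive = the rest.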
What was measured:
[1] = viability loss in pontine glioma line – cell-based, SU-DIPG-XVII, MIPE5.0, CellTiter-Glo, qHTS, dose response (AID 1347060; cut-off not given, nearly all actives have AC50 up to about 26 µM;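 for AC50: cells exposed to compound for 48 hours before viability readout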); conditions: CellTiter-Glo ATP luminescence
[2] = viability loss in pontine glioma line – cell-based, SU-DIPG-XIII, MIPE4.0, CellTiter-Glo, qHTS, dose response (AID 1347061; cut-off not given, nearly all actives have AC50 up to about 37 µM;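 note: cells exposed to compound for 48 hours before readout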); conditions: CellTiter-Glo ATP luminescence
[3] = viability loss in pontine glioma line – cell-based, JHH-DIPG-1, MIPE4.0, CellTiter-Glo, qHTS, dose response (AID 1347062; cut-off not given, nearly all actives have AC50 up to about 27 µM;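 for AC50: cells exposed to compound for two days before readout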); conditions: JHH-DIPG-1 viability, CellTiter-Glo ATP luminescence
[4] = viability loss in pontine glioma line – cell-based, SU-DIPG-IV, MIPE4.0, CellTiter-Glo, qHTS, dose response (AID 1347063; cut-off not given, nearly all actives have AC50 up to about 30 µM;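 note: compound exposure lasted 48 hours before the viability readout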); conditions: CellTiter-Glo ATP luminescence
[5] = viability loss in pontine glioma line – cell-based, SU-DIPG-XIII, MIPE5.0, CellTiter-Glo, qHTS, dose response (AID 1347064; cut-off not given, nearly all actives have AC50 up to about 23 µM;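 for AC50: cells exposed to compound for 48 hours before the viability read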); conditions: CellTiter-Glo ATP luminescence
[6] = viability loss in pontine glioma line – cell-based, SU-DIPG-XXV, MIPE5.0, CellTiter-Glo, qHTS, dose response (AID 1347065; cut-off not given, nearly all actives have AC50 up to about 26 µM;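 note: cells exposed to compound for 48 hours before ATP readout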); conditions: CellTiter-Glo ATP luminescence
[7] = JHH-DIPG-1 glioma cell viability, MIPE5.0 library, CellTiter-Glo luminescence, qHTS (AID 1347067; cut-off not given, nearly all actives have AC50 up to about 26 µM;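 note: cells exposed to compound for 48 hours before readout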); conditions: JHH-DIPG-1 glioma viability, CellTiter-Glo ATP luminescence
[8] = growth inhibition of DIPG cells – cell-based, MIPE5.0 library, qHTS (AID 1347068; cut-off not given, nearly all actives have IC50 up to about 30 µM;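 for IC50: cells exposed to compound for 48 hours before viability readout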); conditions: SU-DIPG-XXV viability
[9] = viability loss with induced miR-34 in A549 – imaging, A549 dox-inducible miR-34, nuclei and caspase counts, primary screen (AID 1347080;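 active = compounds whose cell count with miR-34 switched on is under 0.7 times the count with it off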); conditions: A549 miR-34 inducible, Hoechst nuclei count, 48 h
[10] = MELAS cybrid and Rieske KO viability enhancers – cell-based, MELAS cybrids, Rieske KO mouse fibroblasts, CellTiter-Glo, primary screen (AID 1508586;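 active = mean z-score across replicates of 1.96 or higher in either the MELAS or the Rieske mutant cell line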;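 note: z relative to plate mean and SD of compound and empty wells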); conditions: low glucose
[11] = growth inhibition of DIPG cells – cell-based, MIPE4.0 library, CellTiter-Glo luminescence, qHTS (AID 1347066; cut-off not given, nearly all actives have AC50 up to about 30 µM;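 note: cells exposed to compound for 48 hours before readout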); conditions: SU-DIPG-VI viability, CellTiter-Glo ATP luminescence
[12] = compounds altering HSF1 focus formation in cells – imaging, Selleck Cancer Library (AID 1347162; in the data active = plate-normalised HSF1 focus index below about 0.46); conditions: human cells, HSF1 nuclear foci imaging, at 10 µM; SSMD: measured here: HSF1 foci SSMD mean; cell count: measured here: cell number; plate-normalised HSF1 focus index: stronger effect = lower value
[13] = drug combination growth inhibition, ovarian cancer – cell-based, oncology-focused library, rucaparib conditional, profiling panel (AID 1508598); conditions: patient-derived ovarian cancer cells, CellTiter-Glo viability, 144 h, stronger effect = lower value
[14] = stronger effect = lower value, cell number ratio, induced over uninduced
[15] = measured here: relative caspase fold change +Dox/-Dox
[16] = measured here: total cells with miR-34 induction, stronger effect = lower value
[17] = measured here: total cells without miR-34 induction

CC(C)c1cc(C(=O)N2Cc3ccc(CN4CCN(C)CC4)cc3C2)c(O)cc1O
AC50 [1]: 468 nM (active)
AC50 [2]: 1180 nM (active)
AC50 [3]: 296 nM (active)
AC50 [4]: 526 nM (active)
AC50 [5]: 742 nM (active)
AC50 [6]: 525 nM (active)
AC50 [7]: 661 nM (active)
IC50 [8]: 1480 nM (active)
fold change [9, 14]: 0.888 (inactive)
fold change [9, 15]: 0.921
cell count [9, 16]: 1780
cell count [9, 17]: 2010
z-score ([10]; MELAS cybrid survival, CellTiter-Glo 48 h, stronger effect = higher value): 2.68 (active)
z-score ([10]; Rieske KO mouse fibroblast survival, CellTiter-Glo 72 h): -0.499

Cc1cncc2cccc(S(=O)(=O)N3CCCN(C(=O)CN)C[C@@H]3C)c12
outcome [1]: inactive
outcome [2]: inactive
outcome [3]: inactive
AC50 [4]: 372 nM (active)
outcome [5]: inactive
outcome [11]: inactive
outcome [7]: inactive

CC(/C=C/C(=O)NO)=C\[C@@H](C)C(=O)c1ccc(N(C)C)cc1
AC50 [1]: 332 nM (active)
AC50 [2]: 7430 nM (active)
AC50 [3]: 1480 nM (active)
AC50 [4]: 590 nM (active)
AC50 [5]: 209 nM (active)
AC50 [6]: 372 nM (active)
AC50 [7]: 525 nM (active)
fold change [9, 14]: 0.973 (inactive) and 1 (inactive)
fold change [9, 15]: 1.51 and 0.994
cell count [9, 16]: 926 and 1160
cell count [9, 17]: 952 and 1150
SSMD [12]: -1.78
cell count [12]: 7010
plate-normalised HSF1 focus index [12]: 0.921 (inactive)
viability ([13]; at 0.000305 µM, OCI-C5x cells, with rucaparib 10 µM, 100% = cells with rucaparib alone): 111% (inactive)
viability ([13]; at 0.000305 µM, OCI-C5x cells, without rucaparib): 91.4% (active)
viability ([13]; at 0.000305 µM, OCI-P5x cells, with rucaparib 20 µM, 100% = cells with rucaparib alone): 77.4% (active)
viability ([13]; at 0.000305 µM, OCI-P5x cells, without rucaparib): 83.4% (active)
viability ([13]; at 0.00122 µM, OCI-C5x cells, with rucaparib 10 µM, 100% = cells with rucaparib alone): 117% (inactive)
viability ([13]; at 0.00122 µM, OCI-C5x cells, without rucaparib): 102% (inactive)
viability ([13]; at 0.00122 µM, OCI-P5x cells, with rucaparib 20 µM, 100% = cells with rucaparib alone): 82.5% (active)
viability ([13]; at 0.00122 µM, OCI-P5x cells, without rucaparib): 83.5% (active)
viability ([13]; at 0.00488 µM, OCI-C5x cells, with rucaparib 10 µM, 100% = cells with rucaparib alone): 107% (inactive)
viability ([13]; at 0.00488 µM, OCI-C5x cells, without rucaparib): 105% (inactive)
viability ([13]; at 0.00488 µM, OCI-P5x cells, with rucaparib 20 µM, 100% = cells with rucaparib alone): 75.8% (active)
viability ([13]; at 0.00488 µM, OCI-P5x cells, without rucaparib): 89.8% (active)
viability ([13]; at 0.0195 µM, OCI-C5x cells, with rucaparib 10 µM, 100% = cells with rucaparib alone): 115% (inactive)
viability ([13]; at 0.0195 µM, OCI-C5x cells, without rucaparib): 109% (inactive)
viability ([13]; at 0.0195 µM, OCI-P5x cells, with rucaparib 20 µM, 100% = cells with rucaparib alone): 81.7% (active)
viability ([13]; at 0.0195 µM, OCI-P5x cells, without rucaparib): 76.1% (active)
viability ([13]; at 0.0781 µM, OCI-C5x cells, with rucaparib 10 µM, 100% = cells with rucaparib alone): 42.3% (active)
viability ([13]; at 0.0781 µM, OCI-C5x cells, without rucaparib): 17.8% (active)
viability ([13]; at 0.0781 µM, OCI-P5x cells, with rucaparib 20 µM, 100% = cells with rucaparib alone): 50.3% (active)
viability ([13]; at 0.0781 µM, OCI-P5x cells, without rucaparib): 51.8% (active)
viability ([13]; at 0.313 µM, OCI-C5x cells, with rucaparib 10 µM, 100% = cells with rucaparib alone): 8.25% (active)
viability ([13]; at 0.313 µM, OCI-C5x cells, without rucaparib): 6.7% (active)
viability ([13]; at 0.313 µM, OCI-P5x cells, with rucaparib 20 µM, 100% = cells with rucaparib alone): 13% (active)
viability ([13]; at 0.313 µM, OCI-P5x cells, without rucaparib): 12.1% (active)
viability ([13]; at 1.25 µM, OCI-C5x cells, with rucaparib 10 µM, 100% = cells with rucaparib alone): 4.57% (active)
viability ([13]; at 1.25 µM, OCI-C5x cells, without rucaparib): 4.64% (active)
viability ([13]; at 1.25 µM, OCI-P5x cells, with rucaparib 20 µM, 100% = cells with rucaparib alone): 2.76% (active)
viability ([13]; at 1.25 µM, OCI-P5x cells, without rucaparib): 2.28% (active)
viability ([13]; at 5 µM, OCI-C5x cells, with rucaparib 10 µM, 100% = cells with rucaparib alone): 5% (active)
viability ([13]; at 5 µM, OCI-C5x cells, without rucaparib): 4.88% (active)
viability ([13]; at 5 µM, OCI-P5x cells, with rucaparib 20 µM, 100% = cells with rucaparib alone): 0.994% (active)
viability ([13]; at 5 µM, OCI-P5x cells, without rucaparib): 1.21% (active)

c1ccc(-c2nn3c(c2-c2ccnc4cc(OCCN5CCOCC5)ccc24)CCC3)nc1
outcome [1]: inactive
outcome [2]: inactive
outcome [3]: inactive
outcome [4]: inactive
outcome [5]: inactive
outcome [11]: inactive
outcome [7]: inactive
SSMD [12]: 2.44
cell count [12]: 6520
plate-normalised HSF1 focus index [12]: 1.13 (inactive)

C=Cc1c(C)c2cc3nc(cc4[nH]c(cc5nc(cc1[nH]2)C(C)=C5CCC(=O)O)c(CCC(=O)OC)c4C)[C@@]1(C)C3=CC=C(C(=O)OC)[C@H]1C(=O)OC
AC50 [1]: 11800 nM (active)
AC50 [2]: 743 nM (active)
AC50 [3]: 66.2 nM (active)
AC50 [4]: 105 nM (active)
AC50 [5]: 9340 nM (active)
AC50 [11]: 14800 nM (active)

c1cc(OCCN2CCCCC2)cc(-c2n[nH]c3ccc(-c4ncn[nH]4)cc23)c1
outcome [1]: inactive
outcome [2]: inactive
outcome [3]: inactive
outcome [4]: inactive
outcome [5]: inactive
outcome [11]: inactive
outcome [7]: inactive
outcome [8]: inactive
